Reference: ChEMBL document CHEMBL3433997, “St. Jude Leishmania screening dataset” (2016)

target: Hexose transporter 1 (Plasmodium falciparum) (UniProt O97467); test: ST_JUDE_LEISH: Cytotoxicity at 2uM final concentration against transgenic Leishmania Mexicana promastigotes LmPfHT that are glucose transport deficient and complemented with the Plasmodium falciparum hexose transporter. Activity is measured by DNA content using SYBR green in vitro; format: functional

Structure (SMILES)	inhibition
CC(=O)Nc1ncc(C(=O)Nc2cccc(-c3ccc(-c4nc5cc(C(F)(F)F)ccc5[nH]4)s3)c2)s1	4.16%
CCOc1c(C)cc(C(F)(F)F)cc1CNCCCNc1cc(=O)c2ccccc2[nH]1	5.03%
Cc1csc2nc(-c3ccccn3)nc(Nc3ccc4ncsc4c3)c12	2.13%
O=C(Nc1ccc(Br)cc1)N1CCC(n2c(-c3ccccc3)nc3cccnc32)CC1	1.56%
CCCCCCCC1CC(CC(=O)Nc2ccnc3ccc(OC)cc23)CN1 (stereo not given)	0.43%
Cc1cccc(NC(=S)NC2CCN(CCCCCNC(=O)/C=C/c3ccc(Cl)c(Cl)c3)CC2)c1	1.13%
COc1ccc(CN2CCC(CN3CC4(OC3=O)c3ccccc3-c3ccccc34)C2)c(O)c1 (stereo not given)	9.02%
Fc1ccc2[nH]c(-c3ccc(-c4cccc(CN5CCC(CCN6CCCCC6)CC5)c4)cc3)nc2c1	1.77%
O=C(/C=C/c1cc(C(F)(F)F)ccc1F)NCCCCCN1CCC(c2c[nH]c3ccccc23)CC1	1.47%
OC(CNCc1ccccc1OCc1ccccc1)c1cccc(Br)c1 (stereo not given)	4.13%
COc1c(CNCCCCCCNCc2c(OC)c(OC)c3ccccc3c2OC)c(OC)c2ccccc2c1OC	11.8%
COc1ccc(Nc2nccc(-c3cccc(NC(=O)c4cc5cc(F)ccc5[nH]4)c3)n2)cc1	0.11%
CCC(CC(C)C(=O)O)=C(c1ccccc1)c1ccccc1 (stereo not given)	-0.86%
Cc1cccc2nc(-c3ccc(-c4cccc(CN5CCCC(N)C5)c4)s3)[nH]c12 (stereo not given)	11.2%
Cc1cnc(Nc2cccnc2)nc1Nc1ccccc1C(=O)NC(C)C	1.12%
Nc1nc(Nc2ccc(Cl)cc2)nc2ccccc12	12.4%
Cc1csc(-c2nc(NCc3cccnc3)ncc2-c2ccsc2)n1	2.53%
CCCCCN1CCCC1CNS(=O)(=O)c1cccc(C(=O)Nc2cccc(C#N)c2)c1 (stereo not given)	4.82%
Cn1cccc1CCNCc1ccc(-c2cccc(-c3nc4ccccc4[nH]3)c2)cc1	3.07%
Nc1ccc(-c2ccc(NC(=O)Nc3cc(C(F)(F)F)ccc3F)cc2)cn1	4.54%

Structure (SMILES)	inhibition
CCOc1cc(C)ccc1C1CCN(CCCCNC(=O)c2cccc(-c3ccc(C(F)(F)F)cc3)c2)CC1	2.27%
C#Cc1cccc(NC(=O)[C@H](CC2CCCCC2)Nc2ccc(C#N)c3ccccc23)c1	2.53%
Cc1cccc2nc(-c3ccc(-c4ccc(C(=O)NCCN5CCCC5)cc4)s3)[nH]c12	0.54%
O=C(Nc1ccc(C(F)(F)F)cc1)NC1CCN(c2ccnc3ccccc23)CC1	3.35%
CC(C)(C(=O)NCCC1CCN(CCCCCNC(=O)/C=C/c2ccc(Cl)c(Cl)c2)CC1)c1ccc(Cl)cc1	4.45%
Cc1ccc(O)cc1C[C@@H]1C(=O)CC[C@@]2(C)[C@H]1CC[C@]2(C)O	1%
CCC(C)NC(=O)CN1CN(c2ccccc2)C2(CCN(C(=O)c3ccc(-c4ccccc4)cc3)CC2)C1=O (stereo not given)	11.5%
NC1CCCN(Cc2cccc(-c3ccc(-c4nc5cc(C(F)(F)F)ccc5[nH]4)cc3)c2)C1 (stereo not given)	0.39%
COc1ccc(C(=O)Nc2ccc3oc(-c4ccc(C(F)(F)F)cc4)cc3c2)cc1CCCN(C)C	2.26%
CCOc1ccc2ccccc2c1CNCCCCCCNCc1c(OCC)ccc2ccccc12	6.69%
CN(CCCCNC(=O)c1ccc(-c2ccccc2)cc1)C1CCc2c(O)cccc2C1 (stereo not given)	2.13%
CO/C(=C\C=C\c1cc2cc(Cl)c(Cl)cc2[nH]1)C(=O)NCCCN1CCN(c2cccc(OC)c2)CC1	8.04%
N=C(N)Nc1nc(-c2cc(NC(=O)C(F)(F)F)cc([N+](=O)[O-])c2)cs1	0.51%
COc1ccc(CCN(C)CCOc2ccc(NC(=O)c3cccc4c(=O)c5cc(SC)ccc5[nH]c34)cc2)cc1OC	8.61%
CCN(CC)CCN(Cc1ccc(-c2ccc(C(F)(F)F)cc2)cc1)C(=O)Cn1c(CCc2ccc(F)c(C#N)c2)nc(=O)c2ccccc21	7.67%
COc1ccccc1CN1CCC(NC(=O)c2ccc(-c3ccc(N(C)C)cc3)s2)CC1	12.6%
Oc1cc(-c2nc(C3(CNCc4ccc(Cl)cc4)CCCCC3)[nH]c2-c2ccncc2)ccc1Cl	5.35%
CCCN(CCC)CCCNc1ccc(C(=O)Nc2ccc(C(C)C)cc2)cc1[N+](=O)[O-]	22.2%
COc1ccc(-c2cnc3ccc(NC4CCC(O)CC4)nn23)cn1 (stereo not given)	0.45%
CC(C)(Oc1c(C2CCN(CCCCNC(=O)c3ccc(-c4ccc(Cl)cc4)cc3)CC2)ccc2c1CCCC2)C(N)=O	-0.94%

target: Glucose transporter (Leishmania mexicana) (UniProt O61059); test: ST_JUDE_LEISH: Cytotoxicity at 2uM final concentration against transgenic Leishmania Mexicana promastigotes LmGT2 that are glucose transport deficient and complemented with the L. Mexicana glucose transporter 2. Activity is measured by DNA content using SYBR green in vitro; format: functional

Structure (SMILES)	inhibition
CC(=O)Nc1ncc(C(=O)Nc2cccc(-c3ccc(-c4nc5cc(C(F)(F)F)ccc5[nH]4)s3)c2)s1	3.18%
CCOc1c(C)cc(C(F)(F)F)cc1CNCCCNc1cc(=O)c2ccccc2[nH]1	5.79%
Cc1csc2nc(-c3ccccn3)nc(Nc3ccc4ncsc4c3)c12	0.95%
O=C(Nc1ccc(Br)cc1)N1CCC(n2c(-c3ccccc3)nc3cccnc32)CC1	4.12%
CCCCCCCC1CC(CC(=O)Nc2ccnc3ccc(OC)cc23)CN1 (stereo not given)	0.67%
Cc1cccc(NC(=S)NC2CCN(CCCCCNC(=O)/C=C/c3ccc(Cl)c(Cl)c3)CC2)c1	0.99%
COc1ccc(CN2CCC(CN3CC4(OC3=O)c3ccccc3-c3ccccc34)C2)c(O)c1 (stereo not given)	11%
Fc1ccc2[nH]c(-c3ccc(-c4cccc(CN5CCC(CCN6CCCCC6)CC5)c4)cc3)nc2c1	0.37%
O=C(/C=C/c1cc(C(F)(F)F)ccc1F)NCCCCCN1CCC(c2c[nH]c3ccccc23)CC1	0.28%
OC(CNCc1ccccc1OCc1ccccc1)c1cccc(Br)c1 (stereo not given)	2.24%
COc1c(CNCCCCCCNCc2c(OC)c(OC)c3ccccc3c2OC)c(OC)c2ccccc2c1OC	56.7%
COc1ccc(Nc2nccc(-c3cccc(NC(=O)c4cc5cc(F)ccc5[nH]4)c3)n2)cc1	-1.2%
CCC(CC(C)C(=O)O)=C(c1ccccc1)c1ccccc1 (stereo not given)	0.2%
Cc1cccc2nc(-c3ccc(-c4cccc(CN5CCCC(N)C5)c4)s3)[nH]c12 (stereo not given)	11.7%
Cc1cnc(Nc2cccnc2)nc1Nc1ccccc1C(=O)NC(C)C	2.25%
Nc1nc(Nc2ccc(Cl)cc2)nc2ccccc12	6.83%
Cc1csc(-c2nc(NCc3cccnc3)ncc2-c2ccsc2)n1	3.04%
CCCCCN1CCCC1CNS(=O)(=O)c1cccc(C(=O)Nc2cccc(C#N)c2)c1 (stereo not given)	3.88%
Cn1cccc1CCNCc1ccc(-c2cccc(-c3nc4ccccc4[nH]3)c2)cc1	2.55%
Nc1ccc(-c2ccc(NC(=O)Nc3cc(C(F)(F)F)ccc3F)cc2)cn1	2.2%

Structure (SMILES)	inhibition
CCOc1cc(C)ccc1C1CCN(CCCCNC(=O)c2cccc(-c3ccc(C(F)(F)F)cc3)c2)CC1	2.69%
C#Cc1cccc(NC(=O)[C@H](CC2CCCCC2)Nc2ccc(C#N)c3ccccc23)c1	1.87%
Cc1cccc2nc(-c3ccc(-c4ccc(C(=O)NCCN5CCCC5)cc4)s3)[nH]c12	-0.1%
O=C(Nc1ccc(C(F)(F)F)cc1)NC1CCN(c2ccnc3ccccc23)CC1	-3.98%
CC(C)(C(=O)NCCC1CCN(CCCCCNC(=O)/C=C/c2ccc(Cl)c(Cl)c2)CC1)c1ccc(Cl)cc1	4.35%
Cc1ccc(O)cc1C[C@@H]1C(=O)CC[C@@]2(C)[C@H]1CC[C@]2(C)O	2.57%
CCC(C)NC(=O)CN1CN(c2ccccc2)C2(CCN(C(=O)c3ccc(-c4ccccc4)cc3)CC2)C1=O (stereo not given)	7.73%
NC1CCCN(Cc2cccc(-c3ccc(-c4nc5cc(C(F)(F)F)ccc5[nH]4)cc3)c2)C1 (stereo not given)	2.55%
COc1ccc(C(=O)Nc2ccc3oc(-c4ccc(C(F)(F)F)cc4)cc3c2)cc1CCCN(C)C	0.34%
CCOc1ccc2ccccc2c1CNCCCCCCNCc1c(OCC)ccc2ccccc12	4.92%
CN(CCCCNC(=O)c1ccc(-c2ccccc2)cc1)C1CCc2c(O)cccc2C1 (stereo not given)	1.18%
CO/C(=C\C=C\c1cc2cc(Cl)c(Cl)cc2[nH]1)C(=O)NCCCN1CCN(c2cccc(OC)c2)CC1	9.1%
N=C(N)Nc1nc(-c2cc(NC(=O)C(F)(F)F)cc([N+](=O)[O-])c2)cs1	1%
COc1ccc(CCN(C)CCOc2ccc(NC(=O)c3cccc4c(=O)c5cc(SC)ccc5[nH]c34)cc2)cc1OC	6.56%
CCN(CC)CCN(Cc1ccc(-c2ccc(C(F)(F)F)cc2)cc1)C(=O)Cn1c(CCc2ccc(F)c(C#N)c2)nc(=O)c2ccccc21	8.84%
COc1ccccc1CN1CCC(NC(=O)c2ccc(-c3ccc(N(C)C)cc3)s2)CC1	8.12%
Oc1cc(-c2nc(C3(CNCc4ccc(Cl)cc4)CCCCC3)[nH]c2-c2ccncc2)ccc1Cl	5.4%
CCCN(CCC)CCCNc1ccc(C(=O)Nc2ccc(C(C)C)cc2)cc1[N+](=O)[O-]	13.2%
COc1ccc(-c2cnc3ccc(NC4CCC(O)CC4)nn23)cn1 (stereo not given)	0.93%
CC(C)(Oc1c(C2CCN(CCCCNC(=O)c3ccc(-c4ccc(Cl)cc4)cc3)CC2)ccc2c1CCCC2)C(N)=O	-1.84%
